Source: PubChem
Most compounds without a hit are left out; they make up all but 2.6% or so of the library.
GLP1R inv ag – inverse agonists of human GLP-1 receptor; Potency, µM (highest dose often 38.3 µM), without a hit: at the top dose activity change, negative = inhibition, most hits filed as inhibitors; HEK293 GLP-1R CRE-luciferase, luminescence, 24 h; GLP-1R form is constitutively active; actives 1.6% (n = 410,000); also: % is scaled to controls: 0 for no effect and ±100 for the full control effect; nearly all actives have a fitted effect of over 55% in size
Target sequence (P43220 whole entry, looked up): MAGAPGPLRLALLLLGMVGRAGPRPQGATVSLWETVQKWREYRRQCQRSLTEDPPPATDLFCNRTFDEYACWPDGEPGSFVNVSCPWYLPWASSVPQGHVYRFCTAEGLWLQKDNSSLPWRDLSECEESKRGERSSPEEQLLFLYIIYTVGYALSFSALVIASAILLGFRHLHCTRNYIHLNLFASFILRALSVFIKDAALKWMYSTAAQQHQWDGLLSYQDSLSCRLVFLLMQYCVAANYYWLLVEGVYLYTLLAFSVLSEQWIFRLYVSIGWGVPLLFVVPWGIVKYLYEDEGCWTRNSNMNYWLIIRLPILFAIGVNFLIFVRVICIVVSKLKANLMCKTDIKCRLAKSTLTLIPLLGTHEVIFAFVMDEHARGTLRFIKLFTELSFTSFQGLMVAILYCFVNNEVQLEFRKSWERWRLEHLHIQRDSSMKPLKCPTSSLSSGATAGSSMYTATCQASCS
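Using stably transfected HEK293 (constitutively active GLP-1R, cAMP-luciferase reporter), compounds were incubated 24 hr and luciferase measured by luminescence.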
BRCA1 expr act – increases BRCA1 expression. MCF7-BRCA1-FFLuc reporter, luminescence, 48 h; response scale: scaled: vehicle 0%, 10 µM genistein 100%. Potency, µM (highest dose often 46.1 µM), inactives show top-dose activation, hits mostly activators. actives 1.1% (n = 380,000); also: nearly all actives have a fitted effect of over 80% in size
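Compounds are tested at multiple concentrations on MCF7 BRCA1-luciferase reporter cells seeded at 2000 per well; after 48 h, a single luminescence end-point is taken and curves fitted to the normalized data.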
GLP1R cytotox – cytotoxic in the GLP-1 receptor inverse agonist counter-screen; HEK293 cAMP-luciferase reporter cells, luminescence, 24 h; Potency, µM (top dose mostly 38.3 µM), for the others: at the top dose activity change, negative = inhibition, actives largely listed as inhibitors; actives 0.13% (n = 410,000); AID 624418;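 also: loss of luciferase light is scored as toxicity; % is scaled to controls: 0 for no effect and ±100 for the full control effect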
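Cells in DMEM/10% Nu serum/1% pen-strep, 1536-well format. Pre-incubated 12 h, dosed with 23 nL compound, incubated a further 24 h. Luciferase detection, 12 min at room temp, luminescence.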
GLP1R ag – agonists of human GLP-1 receptor; P43220; actives 0.007% (n = 380,000); HEK293 GLP-1R CRE-luciferase, luminescence, 4-6 h; cells express a hypersensitive GLP-1R form; Potency, µM (titrated, usually from 45.6 µM), inactives show at the highest dose activation, most hits filed as activators; also: % of control where 0% means no effect
Numbers without * were called inactive; ? = inconclusive; nt = no result given; ! = a repeat was not active. Calls follow the shape of the dose curve; as a rule, active = well fitted curve in the direction sought with a large enough effect; inconclusive = small, poorly fitted or top-dose-only effect, or another doubt; inactive = no such curve, though single readings can be large; an effect the other way counts as inactive or inconclusive. Potency is read from the fitted curve at half-maximal effect.

SMILES	GLP1R inv ag	BRCA1 expr act	GLP1R cytotox	GLP1R ag
CCOC(=O)N/N=C/c1cn(CCCOc2ccccc2)c2ccccc12	8.9µM*	-11%	19%	14%
Cc1cc(C)c(OCCOCCN2CCNCC2)c(C)c1	10µM*	-39%	1%	1%
Cc1ccc(C(=O)c2cc(O)c(O)c([N+](=O)[O-])c2)cc1	nt	nt	nt	-3%
FC(F)Oc1ccc(NC(=S)NC23CC4CC(CC(C4)C2)C3)cc1	4.5µM*	-57%	?	6%
COCCNC(=S)N/N=C(\C)c1cccc([N+](=O)[O-])c1	?	-5%	?	13%
Cn1c2ccccc2c(=O)c2ccc(C#CC3(O)CCCCC3)cc21	7.9µM*	?	125%	-10%
Cc1ccc(NC(=O)C2CCN(S(=O)(=O)c3ccc4c(c3)CCCC(=O)N4)CC2)c(Cl)c1	9%	5%	-2%	3%
CN(Cc1ccc(F)cc1)C(=O)CCc1nnc(-c2ccccc2)o1	19%	14µM*	-5%	6%
CC1=C(C(=O)Nc2ccc(F)cc2F)C2(CCN(C(C)C)CC2)OC1=O	4%	-4%	7%	nt
Cc1cc(N=NC(=O)c2ccccc2O)c2ccccc2c1O	17%	5.6µM*	-15%	5%
Cc1ccccc1OCCNc1cc(N2CC(C)NC(C)C2)ccc1[N+](=O)[O-] (stereo not drawn)	7.9µM*	-38%	?	-3%
CCOc1cccc(CC(=O)N2CCc3c([nH]c4ccccc34)C2c2ccc(C)cc2)c1OCC (stereo not drawn)	10µM*	nt	-3%	nt
Clc1ccc(OCc2nc(-c3ccncc3)no2)cc1	3%	11µM*	41%	7%
CCOc1ccc(NC(=O)c2ccc3snnc3c2)cc1	-6%	7.9µM*!	-12%	-3%
COC(=O)c1sccc1NC(=O)Nc1cccc(OC)c1	16%	6%	-3%	10%
COc1cc(NC(=O)CN2C(=O)C(=O)N(CC(C)C)C2=O)cc(OC)c1	8%	-20%	8%	-8%
COc1ccc(C(=O)/C(=C/O)N=Nc2ccc(F)cc2)cc1	10µM*	-40%	?	8%
Cc1ccc(NC(=O)CNC(=O)c2ccco2)cc1	14%	11µM*	-1%	2%
COc1ccc(NC(=O)CN(c2cccc(C)c2C)S(=O)(=O)c2ccccc2)cc1OC	?	1%	-8%	1%
Clc1ccccc1CSc1nnc(-c2ccncc2)o1	4%	8.9µM*	-1%	5%
Nc1nc(N)c2c(ccc3c2ccn3Cc2cccc([N+](=O)[O-])c2)n1	0.5µM*	-74%	?	-11%
CC(C)(C)OC(=O)N1CCC(c2c(C(=O)Nc3cccc(C(F)(F)F)c3)cnn2-c2ccc(F)cc2F)CC1	5µM*	nt	4%	nt
O=C(NNc1cccc(Cl)c1)c1cccnc1Cl	1.3µM*	27%	-34%	-2%
C/C(CC(=O)Nc1ccc(C)c(Cl)c1)=N\NC(=O)c1ccncc1	10µM*	-19%	11%	6%
CCN1CCN(S(=O)(=O)c2ccc(Cl)c(C(=O)Nc3ccccc3N3CCCC3)c2)CC1	?	-15%	3%	-1%
SMILES	GLP1R inv ag	BRCA1 expr act	GLP1R cytotox	GLP1R ag
COc1cccc(NC(=O)C2(C)CCN2Cc2cccc(OC)c2F)c1 (stereo not drawn)	?	-7%	3%	1%
CCS(=O)(=O)c1ccc(N=Nc2ccc(O)c3ncccc23)c(OC)c1	0%	-93%	?	2%
O=C(CN1C(=O)c2ccccc2S1(=O)=O)Nc1cc(S(=O)(=O)N2CCOCC2)ccc1N1CCOCC1	nt	11%	nt	nt
COc1cccc(C(=O)Nc2nc(-c3nnn(-c4ccccc4C(F)(F)F)c3C)ns2)c1	5.6µM*	0%	0%	nt
Cc1cc(SCC(=O)c2ccc(O)c(O)c2)n2nc(C)c(-c3ccccc3)c2n1	11µM*	-42%	?	16%
CCCC(CCC)C(N)=O	nt	nt	nt	2%
CCCN1CNc2c(c(=O)[nH]c(=S)n2CCc2ccc(Cl)c(Cl)c2)C1	nt	0%	nt	nt
COC[C@H](NS(=O)(=O)c1ccc(Br)cc1F)[C@@H](O)c1ccccc1	3%	13%	5%	3%
Cc1ccc(N2C(=O)C(CN3CCCCC3)C2c2ccccc2)cc1 (stereo not drawn)	?	-16%	14%	7%
O=C(c1ccc(OC2CCN(CCc3ccccc3)CC2)cc1)N1CCCC1	?	-15%	-3%	11%
Cc1cc(C)cc(NS(=O)(=O)c2ccc(-c3cc(C)no3)cc2)c1	3.5µM*	nt	-22%	nt
COc1ccccc1C(=O)OCC(=O)Nc1ccc(N2CCCCC2)cc1	nt	10%	nt	nt
CN(CC(=O)Nc1ccc(Cl)cc1)CC(=O)Nc1sc2c(c1C(N)=O)CCC2	4µM*	-48%	-53%	2%
COC(=O)c1ccc(NC(=O)CC2C(=O)N(c3ccc(F)cc3)C(=O)N2Cc2ccc(OC)cc2)cc1 (stereo not drawn)	9%	nt	2%	nt
O=C(O)/C=C(/CC(=O)O)C(=O)O	nt	nt	nt	-5%
Cc1nc(-c2ccc(C)c(N3CCN(C(=O)Nc4cccc(Cl)c4C)CC3)c2)no1	4.5µM*	-7%	0%	-4%
CC(C)c1ccc(/C=N/N2CCCCC2)cc1	2%	0%	3%	1%
CN(C)c1ccc(-c2ccnc3c2CC(C)(C(=O)NCc2cccs2)O3)cc1 (stereo not drawn)	?	-16%	?	-1%
CC1CCCC2(C1)NC(=S)N(c1ccccc1)N2 (stereo not drawn)	5µM*	-58%	-31%	3%
CCCCN(C)C(=O)c1ccc2c(c1)N(Cc1cccc(Cl)c1)C(=O)c1ccccc1S2=O (stereo not drawn)	8%	nt	-8%	nt
COc1ccc(C(=O)O/N=C(\N)c2ccc(OC)c(OC)c2)c(OC)c1	97%	46%	-26%	7%
S=C(NCC1CCCO1)NC1CCCCC1 (stereo not drawn)	-1%	-1%	-10%	3%
CCCCc1nc(NCCNC(=O)c2ccccc2)c(C#N)c2c1CSC(C)(C)C2	8.9µM*	-36%	?	-34%
COc1cccc(C(=O)Nc2nnc(-c3ccc(Cl)cc3)o2)c1	10µM*	3%	-29%	-2%
O=C(Nc1ccccc1)c1ccc(Br)o1	13%	2%	-6%	24%
